Assay results taken from PubChem BioAssay (NCI).
Compounds without any hit were thinned out: in the full panel of roughly 83,000, 20% have a hit.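 Compound tested at a single concentration for 48 hours in 96-well plates; a percent growth value below 10 was scored as active.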 Unmarked numbers belong to inactive results. Calls of active or inactive are those of the source.

Columns and labels:
Experiment in all cases: NCI-60 one-dose screen, 48 h (100 = growth as untreated, 0 = no growth, -100 = all killed)
[1] = system: NCI-H23 lung; conditions: 10 µM unless noted
[2] = system: NCI-H226 lung; conditions: 10 µM unless noted
[3] = system: DU-145 prostate; conditions: 10 µM unless noted
[4] = system: MDA-MB-231 breast; conditions: 10 µM unless noted
[5] = system: SF-268 CNS; conditions: 10 µM unless noted
[6] = system: M14 melanoma; conditions: 10 µM unless noted
[7] = system: HCT-15 colon; conditions: 10 µM
[8] = system: SNB-75 CNS; conditions: 10 µM unless noted
[9] = system: U251 CNS; conditions: 10 µM unless noted
[10] = system: PC-3 prostate; conditions: 10 µM unless noted
[11] = system: UACC-62 melanoma; conditions: 10 µM unless noted
[12] = system: OVCAR-8 ovarian; conditions: 10 µM unless noted
[13] = system: OVCAR-5 ovarian; conditions: 10 µM unless noted
[14] = system: SK-OV-3 ovarian; conditions: 10 µM unless noted
[15] = system: OVCAR-3 ovarian; conditions: 10 µM unless noted
[16] = system: NCI/ADR-RES ovarian; conditions: 10 µM unless noted
[17] = system: MDA-MB-435 melanoma; conditions: 10 µM unless noted
[18] = system: MCF7 breast; conditions: 10 µM unless noted
[19] = system: HCT-116 colon; conditions: 10 µM unless noted
[20] = system: KM12 colon; conditions: 10 µM unless noted

Compound	growth [1] [%]	growth [2]	growth [3]	growth [4] [%]	growth [5] [%]	growth [6] [%]	growth [7] [%]	growth [8] [%]	growth [9] [%]	growth [10]	growth [11] [%]	growth [12] [%]	growth [13]	growth [14] [%]	growth [15] [%]	growth [16] [%]	growth [17]	growth [18] [%]	growth [19] [%]	growth [20] [%]
C[As](=O)(O)c1ccc(C(=O)O)cc1	110	99.7%	109%	102	110	104	99.2	90.2	89.5	97.9%	101	101	115%	106	121	108	98.4%	100	110	111
O=C(O)CC(Br)C(=O)CBr (centres undefined)	108	91.9%	111%	98.2	106	103	93.5	93.5	99.2	98.7%	102	99.4	106%	106	114	111	108%	86.3	100	111
O=C1NC(=O)C(O)(C2(O)C(=O)NC(=O)NC2=O)C(=O)N1	103	99.5%	109%	91.2	91.6	105	107	94	99.9	89.2%	87.2	109	88.1%	111	115	92.7	108%	138	97	100
Cc1cc(NC(=O)CCc2ccc(N3C(N)=NC(N)=NC3(C)C)cc2)ccc1S(=O)(=O)F	26.2	37.4%	45.8%	76.8	32.2	48.2	60.1	52.5	24.2	-23.4% (active)	22.6	40.9	17.9%	67.3	71.5	19.2	32%	14.9	18.3	18.8
NC(Cc1ccc(O)cc1)C(=O)N/N=C/c1ccc(N(CCCl)CCCl)cc1 (centres undefined)	69.6	46.8%	69.2%	73.7	55.9	93.6	85.8	70.2	76.7	56%	31.4	80.5	115%	90	101	78.4	84.7%	54.5	84	75
CC1CC=CCC12C(=O)NC(=S)NC2=O (centres undefined)	113	102%	122%	117	115	114	103	81.4	94.9	98.4%	105	104	103%	104	118	113	106%	105	108	116
O=C(CF)N(O)c1ccc(/C=C/c2ccccc2)cc1	60.7	-22.9% (active)	1.13% (active)	73.4	42.5	43.2	66.6	70.9	35.6	62.3%	23.4	39.9	82.6%	65.6	23.9	44.1	72.3%	16.5	11.5	69.5
C[CH2][Pb]([CH2]C)([CH2]C)[O]C(=O)c1ccc(N)cc1	51.2	87.5%	68%	88.7	72.9	60	66.1	47.2	77.4	57.5%	73.4	82.1	85.1%	76.4	57.5	59.7	-72.9% (active)	56.1	57.7	59.4
O=C(/C=C/c1ccccc1)N[C@@H](CO)Cc1cnc[nH]1	113	94%	114%	98.9	101	105	98.6	94.3	101	97.9%	110	99.8	98.3%	113	112	98	113%	98.7	109	105
[N-]=[N+]=NC(C(=O)O)c1ccccc1 (centres undefined)	99.2	125%	116%	110	118	101	101	96.6	104	112%	117	100	102%	99.5	118	107	99.9%	88.2	101	111
CC12CCC(=O)C=C1C(O)CC1C2CCC2(C)C(O)CCC12 (centres undefined)	100	94.7%	102%	114	98	105	106	94.5	97.3	95%	99.5	105	108%	115	103	108	112%	97.1	99	98.8
Cc1ccc2oc(=O)c3c(c2c1)OC(N)=C(C#N)C3c1ccco1 (centres undefined)	98.3	91.9%	103%	103	101	99.8	103	96.2	109	95.9%	95.9	101	102%		104	102	105%	93.8	99.9	98.9
Oc1ccc2c3c1O[C@H]1c4[nH]c5ccccc5c4C[C@@]4(O)C(C2)N(CC2CC2)CC[C@]314	90.9	94.4%	96.6%	101	93.2	98.6	99.7	76.8	90.2	88.1%	102	93.2	106%	103	89.1	92.1	100%	99.7	89.8	90.7
C[C@]12CC[C@@H]3C4=C(CC[C@H]3[C@@H]1CC[C@@H]2O)CC(=O)CC4	98.3	94%	116%	103	99.7	107	100	101	96.8	103%	83.3	101	-62.7% (active)	114	113	95.8	103%	118	102	107
FC(F)=C(F)c1ccccc1	103	113%	108%	115	111	96.7	107	88.8	103	104%	107	104	112%	97.5	114	106	104%	96.9	103	102
O=C(NCc1ccc([N+](=O)[O-])cc1)Nc1ccc(S(=O)(=O)F)cc1	81.3	63.7%	102%	80.4	89.9	93.5	87.1	86.2	85.7	74.6%	65.1	80	83.9%	94.9	87	78.3	92.8%	83.7	82.2	84.2
